High-throughput results deposited in PubChem by The Scripps Research Institute Molecular Screening Center.
HTR5A inv ag: HTR5A inverse agonists in luminescence cell assay, primary screen, counter-screen for OPRM1-OPRD1 heterodimer inverse agonist project, full-deck HTS | HTR5A cell line, inverse agonism | 0.083% of 340,000 active | AID 504634, 2011 | inhibition, % at 9.3 µM; in the data active = inhibition mostly above about 23%, no sharp cut-off; inactive = mostly below about 18%;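 also: 0% = cells with DMSO and 100% = no-cell wells with DMSO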
Target sequence (P47898 whole entry, looked up): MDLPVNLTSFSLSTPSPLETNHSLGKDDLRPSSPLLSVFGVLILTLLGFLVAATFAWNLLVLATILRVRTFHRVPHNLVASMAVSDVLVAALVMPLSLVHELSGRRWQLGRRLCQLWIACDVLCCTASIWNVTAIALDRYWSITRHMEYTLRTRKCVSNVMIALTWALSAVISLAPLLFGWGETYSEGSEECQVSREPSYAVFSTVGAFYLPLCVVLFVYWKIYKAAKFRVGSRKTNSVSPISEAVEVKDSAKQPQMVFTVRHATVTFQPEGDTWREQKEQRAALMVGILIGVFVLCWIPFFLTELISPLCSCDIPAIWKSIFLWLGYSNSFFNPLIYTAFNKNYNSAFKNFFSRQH
HTR5A ag ctr: HTR5A agonists in luminescence cell assay, primary screen, counter-screen for OPRM1-OPRD1 heterodimer agonist project, full-deck HTS; 5-hydroxytryptamine receptor 5A (Homo sapiens), P47898; AID 504692, 2011; 0.61% of 340,000 active; cell-based; activation, % at 9.3 µM; in the data active = activation mostly above about 9.5%, no sharp cut-off; inactive = mostly below about 7.6%;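 also: 0% = cells with vehicle only and 100% = reference agonist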
OPRM1-OPRD1 ag: agonists of OPRM1-OPRD1 heterodimerization, primary screen, cell-based, luminescence | activation, % at 9.3 µM | 0.3% of 340,000 active | cells | Mu-type opioid receptor (Homo sapiens) + Delta-type opioid receptor (Homo sapiens), … | AID 504326, 2011; in the data active = activation above about 18%;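 also: 0% = vehicle-treated cells and 100% = reference agonist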
OPRM1-OPRD1 inv: inverse agonists of MOR-DOR heterodimerization, primary screen, cell-based, luminescence | Mu-type opioid receptor (Homo sapiens) + Delta-type opioid receptor (Homo sapiens), … | 0.21% of 340,000 active | inhibition, % at 9.3 µM | cell-based MOR-DOR heterodimer luminescence, inverse agonism | AID 504357, 2011; in the data active = inhibition above about 22%, passing the limit was not always enough;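 also: 0% = cells with DMSO and 100% = wells without cells with DMSO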
HTR2A ag: mouse Htr2a agonists via beta-arrestin recruitment, primary screen, cell-based, luminescence; activation, % at 7.6 µM; AID 624169, 2012; 0.66% of 360,000 active; 5-hydroxytryptamine receptor 2A (Mus musculus), P35363; CHO-K1 mHTR2A beta-arrestin complementation; percent of 30 µM serotonin response;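 active = activation above a run cutoff, the mean activation of all tested compounds plus 3 SD, cut at about 14% in these data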;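 also: 0% = plate median of compound wells and 100% = 30 µM serotonin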
MOR ag counter: OPRM1 agonists via beta-arrestin recruitment, confirmation, counter-screen for mouse HTR2A agonist project, cell-based, luminescence, single concentration; shares compounds with HTR2A ag; U2OS OPRM1 beta-arrestin PathHunter; DMSO 0%, DAMGO 9.3 µM 100%; activation, % at 9.3 µM; 5.3% of 2,300 active; AID 624380, 2012;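 active = mean activation above the mean of DMSO-only wells plus 3 SD, cut at about 0.5% in these data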
m5-HT2A ag conf: mouse HTR2A agonists, beta-arrestin recruitment, confirmation, cell-based, luminescence, CHO-K1 PathHunter, triplicate; shares compounds with HTR2A ag; DMSO 0%, 30 µM serotonin 100%; activation, % at 7.6 µM; 19% of 2,300 active;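 active = mean activation across triplicates above the hit threshold derived in the original primary screen, cut at about 15% in these data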
An asterisk follows results filed as active; nt = no result shown; ! = not confirmed by another sample. Most compounds without a hit are left out; they make up all but 1.6% or so of the library.

SMILES	HTR5A inv ag	HTR5A ag ctr	OPRM1-OPRD1 ag	OPRM1-OPRD1 inv	HTR2A ag	MOR ag counter	m5-HT2A ag conf
N#Cc1c(N)nc(SCc2ccccc2)c(C#N)c1-c1ccco1	11	3	3	-16	15*	0	-3
CCCCc1c(C)nn(-c2nnc3c4ccccc4n(CC)c3n2)c1C	-25	6	10	-63	15*	0	5
O=C(C[n+]1cc(-c2ccccc2)n2c1CCC2)Nc1nc(-c2ccc(F)cc2)cs1	11	2	-2	11	21*	-1	51*
CCOC(=O)c1[nH]c(C)c(C(=O)OCC(=O)N(Cc2ccccc2)C(C)C)c1C	4	-2	-3	10	20*	-1	-1
CCOC(=O)c1ccc(NC(=O)Cn2nnc(-c3ccc(F)cc3)n2)cc1	2	-1	5	-25	1	nt	nt
Cn1c(=O)c2c(nc(Oc3ccccc3N)n2C)n(C)c1=O	5	-1	0	2	16*	0	-4
CCOC(=O)[C@]12CCCC=C1N(Cc1cccc3ccccc13)C(=O)[C@H](CC(=O)NCCc1ccccc1OC)C2	nt	nt	nt	nt	-1	nt	nt
Cc1cnc(CN(C)C(=O)C2CCC(=O)N(CCc3ccccc3)C2)[nH]1 (stereo not drawn)	-14	2	1	-5	20*	-1	-3
Cc1cccc(NS(=O)(=O)c2ccc3c(c2)CCC(=O)N3)c1	-7	3	3	-24	16*!	0	5
O=C(Nc1ccc(Cl)cn1)c1ccc2ccccc2n1	-13	3	-1	6	-1	nt	nt
CCOC(=O)C1=CN(Cc2ccc(OC)cc2)C=C(C(=O)OCC)C1c1cccs1	-9	3	0	-2	16*	-1	7
CCN1C(=O)C(CC(=O)NCCc2ccccc2)N(NC(=O)c2ccc(Br)cc2)C1=S (stereo not drawn)	nt	nt	nt	nt	-9	nt	nt
O=C(Nc1ccccc1)Nc1ccc2ccccc2n1	-4	1	5	-21	16*	0	-4
CCOc1ccc(CCNS(=O)(=O)c2c(C)nc3sccn3c2=O)cc1OCC	nt	nt	nt	nt	9	nt	nt
Cc1csc(NC(=O)C2CCCN(S(=O)(=O)c3ccc4c(c3)oc(=O)n4C)C2)n1 (stereo not drawn)	-32	12	2	-8	21*	0	1
CCOC(=O)c1ccc(NC(=O)c2sc3nc(N4CCOCC4)c4c(c3c2N)CCCC4)cc1	-20	-4	-3	14	18*	0	-3
Brc1ccc(NCc2cccc3ccccc23)nc1	22	-2	3	-16	-3	nt	nt
OC(c1ccc2ccccc2c1)c1ncc(-c2cccc3ccccc23)[nH]1 (stereo not drawn)	nt	nt	nt	nt	5	nt	nt
COc1ccc(OCC(=O)N/N=C2\CCc3ccccc32)cc1	12	-2	-2	11	-5	nt	nt
CCCNC(=O)c1cc(C2CCCCN2C(=O)c2ccc(OC)cc2)on1 (stereo not drawn)	nt	nt	nt	nt	2	nt	nt
CN1C(=O)CC(Sc2ncccc2C(=O)O)C1=O (stereo not drawn)	0	1	0	0	15*	-1	1
CC(C)NCC(O)c1ccc(O)c(O)c1 (stereo not drawn)	14	3	2	-11	1	nt	nt
CC1(C(=O)NS(=O)(=O)C2CC2)CCCN(C(=O)COCc2ccccc2)C1 (stereo not drawn)	nt	nt	nt	nt	7	nt	nt
OC(COc1ccc(OCC(O)CN2CCCCC2)cc1)CN1CCCCC1 (stereo not drawn)	-3	1	-3	12	17*	-1	-4
